# Test results from PubChem BioAssay.
# The source made the active and inactive calls.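 The calls were made as follows, unless noted: active = NADPH fluorescence slope more negative than the mean of all samples by about 3 SD, 99.7% confidence; inactive = the rest.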
# Key:
# [1] = inhibitors of TNFa-induced NFkB p65 translocation, primary screen, imaging, HUVEC, MLSMR starter and 10KST1 sets (AID 438;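 active = inhibition above 20% together with a positive visual image hit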;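 also: compound added about 3h40 before a 20 min TNFalpha stimulation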;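 as to inhibition: signal is the nuclear over cytoplasmic p65 intensity ratio per well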); conditions: HUVEC TNFa-induced p65 nuclear translocation; cell count: measured here: nuclei count (cytotoxicity indicator), at 2.08 µM; inhibition: at 2 µM, stronger effect = higher value, 0% TNFa-plus-vehicle, 100% no-TNFa wells
# [2] = reduction of polyQ htt aggregates in cells – imaging, exon1htt(103Q)mCFP cells, high-content imaging, primary screen (AID 483;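 active = visual image review flags a hit and inhibition of aggregation exceeds 20%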;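 also: compound exposure lasted 3 days before fixation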;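 as to nuclei count: percent of the per-plate median nuclei count of sample wells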); conditions: exon1htt(103Q)mCFP cell line, aggregate imaging, at 2 µM; inhibition of aggregation: stronger effect = higher value; nuclei count: measured here: cell count, toxicity
# [3] = endothelial E-selectin expression blockers – imaging, HUVEC, immunofluorescence, MLSMR starter and 10KST1 sets, primary screen (AID 487;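 active = visually confirmed hit in the image check and inhibition above 20%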;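 as to inhibition: signal is fraction of cell area covered by stained E-selectin grains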;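 as to nuclei count: 100% = median nuclei count of all wells on the same plate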); conditions: HUVEC TNFalpha-induced E-selectin immunofluorescence imaging, at 2 µM; inhibition: stronger effect = higher value; nuclei count: measured here: cell number, toxicity
# [4] = target: Voltage-gated potassium channel subunit beta-2 (Rattus norvegicus) (UniProt P62483); experiment: inhibitors of rat Kvbeta2 reductase activity – biochemical, NADPH fluorescence, primary screen (AID 622;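 active = fluorescence slope higher than the sample average by over 3 SD, cut at about -0.22 in these data, passing the limit was not always enough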;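 also: slope of raw intensity against log time taken from 70 to 1610 s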); conditions: recombinant KvBeta, 4-cyanobenzaldehyde reduction, at 10 µM, stronger effect = higher value
# Chain of Voltage-gated potassium channel subunit beta-2 (Rattus norvegicus) (P62483 whole entry, looked up): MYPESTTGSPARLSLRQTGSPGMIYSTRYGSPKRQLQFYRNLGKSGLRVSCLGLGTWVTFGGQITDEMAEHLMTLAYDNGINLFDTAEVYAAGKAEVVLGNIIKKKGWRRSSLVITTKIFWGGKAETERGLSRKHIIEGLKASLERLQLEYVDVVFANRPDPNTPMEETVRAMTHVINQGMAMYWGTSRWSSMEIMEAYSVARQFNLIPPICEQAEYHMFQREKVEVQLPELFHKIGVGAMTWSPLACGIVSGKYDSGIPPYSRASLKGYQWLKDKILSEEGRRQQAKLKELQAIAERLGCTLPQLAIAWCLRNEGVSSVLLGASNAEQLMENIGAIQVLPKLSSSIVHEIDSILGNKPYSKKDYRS
# [5] = target: Voltage-gated potassium channel subunit beta-2 (Rattus norvegicus) (UniProt P62483); experiment: enhancers of rat Kvbeta2 NADPH turnover – biochemical, NADPH fluorescence, primary screen (AID 623); conditions: Recombinant KvBeta, NADPH fluorescence decrease slope, 10 min; at 10 µM; stronger effect = lower value;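 also: fluorescence intensity change per second fitted from 20 to 320 s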
# [6] = target: Alpha-2C adrenergic receptor (Homo sapiens) (UniProt P18825); experiment: compounds altering alpha2C-coupled GIRK flux – cell-based, HEK293 alpha2C/GIRK1/2, thallium flux, primary screen (AID 624;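 active = fluorescence slope after compound addition differing from the mean of all screened samples at 99.7% confidence, in either direction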;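 also: slope of fluorescence ratio to pre-addition baseline per second over 15 to 24 s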); conditions: thallium flux BTC fluorescence, at 10 µM, actives lie on both sides
# Chain of Alpha-2C adrenergic receptor (Homo sapiens) (P18825 whole entry, looked up): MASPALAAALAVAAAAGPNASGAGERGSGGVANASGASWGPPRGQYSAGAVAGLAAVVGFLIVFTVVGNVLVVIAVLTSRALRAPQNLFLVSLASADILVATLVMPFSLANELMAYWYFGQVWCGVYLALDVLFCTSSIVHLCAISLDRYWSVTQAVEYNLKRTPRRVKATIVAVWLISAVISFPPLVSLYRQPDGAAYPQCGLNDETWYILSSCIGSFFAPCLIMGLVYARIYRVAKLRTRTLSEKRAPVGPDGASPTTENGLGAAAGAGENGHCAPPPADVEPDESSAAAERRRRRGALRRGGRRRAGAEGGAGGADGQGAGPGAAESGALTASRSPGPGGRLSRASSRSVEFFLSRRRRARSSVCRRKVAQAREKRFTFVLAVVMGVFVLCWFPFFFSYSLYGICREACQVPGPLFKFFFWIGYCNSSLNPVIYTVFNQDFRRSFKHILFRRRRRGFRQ
# [7] = blockers of RIG-like receptor reporter activation – cell-based, Sendai virus stimulus, luciferase, 10K MLSCN set, TLR/RLR signaling modifier project, primary screen (AID 602276;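 active = inhibition at or above 50% at 10 µM; inactive = inhibition below 50%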;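 also: firefly luciferase from ISG56 promoter only with Renilla not read in this screen; 0% = Sendai virus plus DMSO and 100% = medium plus DMSO without virus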); conditions: HEK293 RL24 IRF3 luciferase reporter, at 10 µM, stronger effect = higher value
# [8] = TLR3 IRF3 reporter activation blockers – cell-based, poly I:C stimulus, luciferase, 10K MLSCN set, primary screen (AID 602277;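 active = inhibition of the reporter signal at or above 50%; inactive = inhibition below 50%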); conditions: HEK293-TLR3 RL24 IRF3 luciferase reporter, at 10 µM, stronger effect = higher value
SMILES,cell count [1],inhibition [1],inhibition of aggregation [2],nuclei count [2] [%],inhibition [3],nuclei count [3] [%],fluorescence slope [4],NADPH fluorescence slope [5],slope [6],inhibition [7],inhibition [8]
Cc1cccc(N2CCN(C(=O)C3CCCN(S(=O)(=O)c4cnc[nH]4)C3)CC2C)c1 (stereo not drawn),387,1.7% (inactive),-14% (inactive),107,-11.9% (inactive),122,-0.438 (inactive),1.5e-05 (inactive),0.00647 (inactive),6.53% (inactive),17.4% (inactive)
COc1ccc(C2C(C(=O)N3CCC(C)CC3)c3ccccc3C(=O)N2C)cc1 (stereo not drawn),475,-3.8% (inactive),12.4% (inactive),91.5,-17.4% (inactive),101,-0.54 (inactive),-1.3e-05 (inactive),0.00505 (inactive),-9.25% (inactive),12.2% (inactive)
CCCSC1=C(C#N)C(c2cc(OC)ccc2OC)CC(=O)N1 (stereo not drawn),674,5.8% (inactive),10.8% (inactive),114,-61.3% (inactive),116,-0.518 (inactive),-4.2e-05 (inactive),0.00728 (inactive),18.1% (inactive),25.8% (inactive)
O=C(Nc1ccc2snnc2c1)N1CCSCC1,407,-3% (inactive),1.8% (inactive),97.6,12.4% (inactive),106,-0.371 (inactive),-1.5e-05 (inactive),0.00608 (inactive),-5.1% (inactive),3.28% (inactive)
O=C(c1ccc2c(c1)c(=O)oc1ccccc12)N1CCCCC1,206,0.3% (inactive),15.8% (inactive),87.8,19.4% (inactive),90.7,-0.363 (inactive),1.9e-05 (inactive),0.00354 (inactive),-50.7% (inactive),-130% (inactive)
O=c1oc2ccccc2c2c1ncn2-c1ccccc1,375,0% (inactive),-20.2% (inactive),113,-9.9% (inactive),114,-0.45 (inactive),7.5e-05 (inactive),0.00569 (inactive),16.7% (inactive),27.6% (inactive)
CCOC(=O)c1cccc(NC2c3ccccc3C(=O)N2Cc2ccco2)c1 (stereo not drawn),700,-2.3% (inactive),10.2% (inactive),117,-10.9% (inactive),119,-0.554 (inactive),-4.1e-05 (inactive),0.00706 (inactive),6.59% (inactive),17.6% (inactive)
COc1ccc(NC(=O)CN(c2ccc(C(C)C)cc2)S(=O)(=O)c2c(C)noc2C)cc1OC,787,3.4% (inactive),-119% (inactive),123,-24.6% (inactive),108,-0.617 (inactive),2e-05 (inactive),0.00605 (inactive),18.3% (inactive),41.9% (inactive)
C=CCn1c(SCC(=O)C(C)(C)C)nnc1-c1ccccn1,583,-3.4% (inactive),16.4% (inactive),83.3,9.2% (inactive),90.9,-0.291 (inactive),-5.6e-05 (inactive),0.00526 (inactive),12.5% (inactive),18.5% (inactive)
O=C(C1CCCN(S(=O)(=O)c2cccnc2)C1)N1CCn2c1nc1ccccc12 (stereo not drawn),639,-11.6% (inactive),-20.6% (inactive),112,-57.5% (inactive),107,-0.595 (inactive),-2.6e-05 (inactive),0.00573 (inactive),-7.64% (inactive),-1.49% (inactive)
COC(=O)CSc1nnc(-c2cccs2)n1-c1ccc(Cl)cc1,347,12.8% (inactive),10.2% (inactive),106,-50.2% (inactive),119,-0.482 (inactive),-1.6e-05 (inactive),0.00413 (inactive),17% (inactive),15.7% (inactive)
COc1ccc(N2CCN(CCCNC(=O)CC3Oc4ccc(C)cc4NC3=O)CC2)cc1 (stereo not drawn),581,0.9% (inactive),11.6% (inactive),104,-40.7% (inactive),130,-0.472 (inactive),1.7e-05 (inactive),0.00619 (inactive),12.9% (inactive),22.1% (inactive)
CCOC(=O)C(C(=O)OCC)C(C)C#CCN1CCCCC1 (stereo not drawn),325,-1.3% (inactive),-11.4% (inactive),99.7,-79.7% (inactive),113,-0.322 (inactive),-5.7e-05 (inactive),0.00551 (inactive),16.5% (inactive),26.6% (inactive)
Cc1cc(C)n(CCc2nc(-c3cccs3)cs2)n1,587,-10.1% (inactive),-5.8% (inactive),98.6,-52.1% (inactive),112,-0.603 (inactive),-5.2e-07 (inactive),0.00641 (inactive),-6.14% (inactive),-42.1% (inactive)
CC(O)CN1C(=O)C(CC(=O)Nc2ccc(Cl)cc2)SC1=Nc1ccccc1 (stereo not drawn),671,-3.9% (inactive),-11.8% (inactive),119,-16.8% (inactive),116,-0.453 (inactive),-0.000376 (inactive),0.00536 (inactive),2.35% (inactive),11.1% (inactive)
Cc1ncc(CSc2nc3ccccc3[nH]2)c(N)n1,920,11.9% (inactive),-17.1% (inactive),115,-37.5% (inactive),109,-0.606 (inactive),-9.7e-06 (inactive),0.00699 (inactive),4.12% (inactive),-10.7% (inactive)
CN(C)c1ccc(NC(=O)c2ccncc2)c2ccccc12,315,2.7% (inactive),6.2% (inactive),94.4,-88.6% (inactive),105,-0.316 (inactive),-5.4e-05 (inactive),0.00482 (inactive),15.4% (inactive),12% (inactive)
Cc1ccc(NC(=O)c2cc(S(=O)(=O)N3CCC4(CC3)OCCO4)ccc2F)cc1,369,-3.3% (inactive),12.5% (inactive),102,-43.7% (inactive),108,-0.441 (inactive),3.1e-05 (inactive),0.0033 (inactive),-8.15% (inactive),-22.3% (inactive)
O=C(c1ccc2nc(N3CCOCC3)sc2c1)N1CCCC1,708,-11.2% (inactive),6% (inactive),62.7,-70.6% (inactive),116,-0.564 (inactive),-2.7e-05 (inactive),0.00689 (inactive),3.55% (inactive),3.65% (inactive)
CCOC(=O)CN(C(=O)c1ccccc1)c1ccccc1C,600,-2.5% (inactive),-11.5% (inactive),108,36% (inactive),72.6,-0.419 (inactive),1.1e-05 (inactive),0.00342 (inactive),3.43% (inactive),31% (inactive)
CCOC(=O)N1CCN(C(=O)c2csc3c2CCCCC3)CC1,775,-27.2% (inactive),15.1% (inactive),121,-86% (inactive),106,-0.311 (inactive),1.7e-05 (inactive),0.00586 (inactive),-2.32% (inactive),9.33% (inactive)
CC(C)C1C2=C(CC(C)(C)CC2=O)ON1c1ccccc1 (stereo not drawn),444,0.5% (inactive),9.1% (inactive),86.8,-51.2% (inactive),115,-0.476 (inactive),-4.4e-05 (inactive),0.0045 (inactive),14.4% (inactive),16.5% (inactive)
CCOc1ccccc1N(CC(=O)NC1CCCC1)C(=O)CCCC(=O)Nc1ccccn1,369,5.3% (inactive),24.9% (inactive),102,-20% (inactive),122,-0.63 (inactive),-2.4e-05 (inactive),0.00589 (inactive),5.25% (inactive),19.7% (inactive)
Cc1ccc(C)c(NS(=O)(=O)c2ccc(NC(=O)c3ccco3)cc2)c1,476,13.3% (inactive),4.7% (inactive),111,-15.1% (inactive),109,-0.335 (inactive),-3.2e-05 (inactive),0.00608 (inactive),0.316% (inactive),11.1% (inactive)
CCOC(=O)c1ccc(N2Cc3cc(C)c(C)cc3C2)cc1O,744,2.9% (inactive),6.2% (inactive),92.7,-36.2% (inactive),119,-0.457 (inactive),-1.3e-05 (inactive),0.00595 (inactive),-26.7% (inactive),-52.7% (inactive)
CCCCn1c(=O)[nH]c(=O)c2c1nc(-c1ccncc1)n2CCOC,542,-15.4% (inactive),-7.3% (inactive),107,-19.9% (inactive),138,-0.446 (inactive),-4.3e-05 (inactive),0.00406 (inactive),0.301% (inactive),33.4% (inactive)
CN(CCCNC(=O)c1cn(C)c2ccc(S(=O)(=O)N(C)C)cc2c1=O)c1ccccc1,596,-4.5% (inactive),-18.9% (inactive),37.6,39.4% (inactive),94.2,-0.582 (inactive),-7.6e-06 (inactive),0.00499 (inactive),15.4% (inactive),7.91% (inactive)
Cc1ccc(-n2nnnc2SCC(=O)c2cc(C)n(CC3CCCO3)c2C)cc1 (stereo not drawn),452,6.3% (inactive),-11.9% (inactive),102,-52.2% (inactive),121,-0.437 (inactive),3.2e-05 (inactive),0.00567 (inactive),15.1% (inactive),-0.555% (inactive)
